Shown is part of a subset that was picked to be rich in hits.
CD11b adhes enh: enhancers of human CD11b/CD18 binding to fibrinogen; P05107+P11215; K562 CD11b/CD18 adhesion to fibrinogen, ATPlite luminescence; activation, % at 10 µM; 0.07% of 93,000 active;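 active = 10 µM primary screen giving 50% or more activity, confirmed by 40% or more on retest at that dose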
Target sequence (P05107 whole entry, looked up, other chains not shown): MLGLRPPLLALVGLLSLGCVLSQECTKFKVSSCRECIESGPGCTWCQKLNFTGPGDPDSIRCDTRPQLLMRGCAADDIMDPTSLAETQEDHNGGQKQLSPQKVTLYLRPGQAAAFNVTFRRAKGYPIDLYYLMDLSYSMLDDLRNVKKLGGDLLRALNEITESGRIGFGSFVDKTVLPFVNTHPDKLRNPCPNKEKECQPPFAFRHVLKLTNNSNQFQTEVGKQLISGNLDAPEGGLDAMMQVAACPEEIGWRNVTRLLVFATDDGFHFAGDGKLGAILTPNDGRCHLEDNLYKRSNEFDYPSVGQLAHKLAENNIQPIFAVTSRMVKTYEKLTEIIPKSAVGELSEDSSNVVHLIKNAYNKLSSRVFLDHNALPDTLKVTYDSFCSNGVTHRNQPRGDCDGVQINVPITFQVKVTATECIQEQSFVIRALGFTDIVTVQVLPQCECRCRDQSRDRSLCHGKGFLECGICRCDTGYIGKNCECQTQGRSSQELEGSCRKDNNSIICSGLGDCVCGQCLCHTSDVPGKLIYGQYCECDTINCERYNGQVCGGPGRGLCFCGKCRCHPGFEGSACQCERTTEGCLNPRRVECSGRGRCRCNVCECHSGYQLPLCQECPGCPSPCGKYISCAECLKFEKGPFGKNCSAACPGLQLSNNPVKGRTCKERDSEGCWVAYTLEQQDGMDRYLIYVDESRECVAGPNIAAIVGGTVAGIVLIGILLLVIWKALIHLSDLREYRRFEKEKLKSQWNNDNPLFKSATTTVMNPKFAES
Mac1 fbg inh: blocks human CD11b/CD18 adhesion to fibrinogen; K562 CD11b/CD18 adhesion to fibrinogen, ATPlite luminescence; Mn2+ added to activate the integrin; inhibition, % at 10 µM; 0.54% of 93,000 active; AID 1497; P05107+P11215;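 active = primary inhibition of 50% or more at 10 µM, then 40% or more on retest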
D1 allo mod: allosteric modulators of human D1 dopamine receptor | B-score at 10 µM | 5.9% of 58,000 active | HEK293 D1, CRE-luciferase, dopamine EC30 potentiation; actives deviate in either direction | P21728 | AID 641;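 active = luminescence count or its row- and column-corrected plate score outside the 99.7% band of the plate's sample wells, on either side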
DAT uptake mod: modulates human dopamine transporter uptake under cocaine; Q01959; LLC-PK1 hDAT cells, [14C]-dopamine uptake with cocaine IC80; actives deviate in either direction; B-score at 10 µM; 1.3% of 110,000 active; AID 449768;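 active = Z score or B-score, a plate-position-corrected score, falls beyond the plate's 99.7% confidence bounds, in either direction; inactive = both scores lie inside the 99.7% bounds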
PTK2B oligo ant: antagonists of human Pyk2 oligomerization; z-score (the deposit names both 25 µM and 10 µM); Q293 cells, Pyk2 FERM NanoBiT luminescence; hits give low values; Q14289; AID 1347419; 0.83% of 99,000 active;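 active = Z-score of -3 or lower, scaled per plate to the spread of control and sample wells; inactive = z-score above -3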;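 also: negative z-score means lost luminescence so less FERM oligomerization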
FAK blocker: FAK (human) kinase inhibition | 0.84% of 97,000 active | AID 727 | Q05397 | inhibition, %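 (tested at 7 µM)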 | biochemical FAK kinase activity assay
FAK inh conf: FAK (human) inhibition confirmed. shares compounds with FAK blocker. FAK kinase biochemical inhibition assay. inhibition, % at 7 µM. 28% of 750 active. AID 794
A number is an active result; 0 = inactive; - = no result given. Rule as the data show it, unless noted: active = inhibition above about 19%; inactive = the rest.

SMILES | CD11b adhes enh | Mac1 fbg inh | D1 allo mod | DAT uptake mod | PTK2B oligo ant | FAK blocker | FAK inh conf
Cc1cccc(N2C(=O)CC(Sc3nc(-c4ccccc4)c4cc(Cl)ccc4n3)C2=O)c1 (configuration not stated) | 0 | 0 | - | 0 | 0 | 0 | -
CC(=O)Oc1ccc(-c2csc(Nc3cccnc3)n2)cc1 | 0 | 0 | - | - | 0 | 20.1 | 0
O=C(CCC1CCCCC1)NNC(=O)NC12CC3CC(CC(C3)C1)C2 | 0 | 0 | - | 0 | 0 | 0 | -
O=C(Nc1ccc(-n2nncc2-c2ccco2)cc1)c1cc2ccccc2oc1=O | 168.4 | 0 | - | 0 | 0 | 81.8 | 78.2
CCn1nc(C(=O)OCC(=O)N2CCc3ccccc32)c2ccccc2c1=O | 0 | 0 | 0 | 0 | 0 | 0 | -
CCc1ccccc1N(CC(=O)NCc1ccco1)C(=O)c1snc(C(N)=O)c1N | 0 | 0 | 0 | 0 | 0 | 40.8 | 0
CC1(C)Cc2c(C#N)c(N3CCN(C(=O)c4ccccc4Cl)CC3)nc(-c3ccco3)c2CS1 | 0 | 0 | - | 0 | 0 | 25.3 | 0
O=c1[nH]c2ccccc2n1CCCSc1cnc2ccccc2n1 | 0 | 0 | 0 | 0 | 0 | 42 | 0
CC(C)(C)[C@H]1C=C(C(=O)NCc2nc3ccccc3[nH]2)O[C@@H](OCc2ccc(CO)cc2)C1 | - | - | - | 0 | - | - | -
CCOC(=O)Cc1[nH]nc2c1C(c1cc(OC)ccc1OC)C(C#N)=C(N)O2 (configuration not stated) | 0 | 0 | - | 0 | 0 | 25 | 0
CCN(CC)C(=O)CSc1nc2c(sc(=S)n2Cc2ccco2)c(=O)n1-c1ccccc1 | 0 | 0 | - | 0 | 0 | 20 | 0
C=CCn1c(SC2CCOC2=O)nc2scc(C3CC3)c2c1=O (configuration not stated) | 0 | 0 | 0 | 0 | 0 | 0 | -
Cc1cc(C)nc(NS(=O)(=O)c2ccc(N3C(=O)C4CC=C(Cl)CC4C3=O)cc2)n1 (configuration not stated) | 0 | 0 | 0 | 0 | 0 | 0 | -
N#CC1=C(c2ccccc2)N=P(N2CCOCC2)(N2CCOCC2)N=C1N1CCOCC1 | - | - | 0 | - | - | - | -
CC(C)CCNS(=O)(=O)c1ccc(-c2ccc(S(=O)(=O)NCCC(C)C)cc2)cc1 | 0 | 0 | - | 0 | 0 | 0 | -
CCCC(=O)C1=C(O)C(C(=O)OC)C(C)(C)CC1=NC(C)(C)C (configuration not stated) | 0 | 0 | - | 0 | 0 | 0 | -
CCCN(CCC)C(=O)CSc1nc2n[nH]c(C)c2c(=N)n1-c1ccc(OC)cc1 | 0 | 0 | 0 | - | 0 | 21.8 | 0
COc1ccc(-c2cn[nH]c2N)c(OC)c1 | 0 | 0 | 0 | 0 | 0 | 30.6 | 0
Cc1c(C(=O)N2CCOCC2)sc2ncnc(N3CCc4ccccc4C3)c12 | 0 | 0 | 0 | 0 | 0 | 0 | -
O=C(Cn1c(=O)n(Cc2ccco2)c(=O)c2c3c(sc21)CCCCC3)Nc1ccccc1 | 0 | 0 | - | 0 | 0 | 32.0 | 0
OCC#CCSc1nnc(-c2ccc(Br)cc2)o1 | 0 | 0 | 0 | 0 | 0 | 0 | -
COCCn1c(SCC(=O)Nc2sc(C)c(C)c2C#N)nnc1C(C)C | - | - | 0 | 0 | 0 | 0 | -
CCCOc1ccc(N)cc1N | 0 | 0 | 0 | - | 0 | 22.1 | 0
Cc1ccc(N(C(=O)Cn2nnc(-c3ccc(F)cc3)n2)C(CC(C)C)C(=O)NCC2CCCO2)cc1 (configuration not stated) | - | - | - | 0 | 0 | 0 | -
Cc1ccc(NC(=O)c2ccc(OC(=O)CCN3C(=O)c4ccccc4C3=O)cc2)cc1 | 0 | 0 | - | 0 | 0 | 20 | 0
SMILES | CD11b adhes enh | Mac1 fbg inh | D1 allo mod | DAT uptake mod | PTK2B oligo ant | FAK blocker | FAK inh conf
O=C(NNC(=O)c1cc2cc3ccccc3nc2s1)c1cccc(C(F)(F)F)c1 | - | - | - | - | 0 | 24.9 | 0
O=C(NC1CCCCC1)C(c1cccnc1)N(CCc1ccccc1)C(=O)Cc1cccs1 (configuration not stated) | 0 | 0 | - | - | - | - | -
CCOC(=O)CCCSc1nc2sc3c(c2c(=O)[nH]1)CCC3 | 0 | 0 | - | 0 | 0 | 0 | -
COc1ccc2c(c1)[nH]c1c(N3CCN(Cc4ccc5c(c4)OCO5)CC3)ncnc12 | 0 | 82.8 | - | 0 | 0 | 25.4 | 0
COC(=O)C1=C(C)Nc2c(c(=O)n(C)c(=O)n2C)C1c1cccs1 (configuration not stated) | 0 | 0 | 0 | 0 | 0 | 18.8 | 0
O=C(NCCCN1CCCCCC1)c1ccc(CS(=O)(=O)Cc2ccccc2F)o1 | - | - | - | 0 | 0 | 24.6 | 29.9
C=CCn1c(SCC(=O)c2ccc(CNC(C)=O)o2)nc2scc(C3CC3)c2c1=O | 0 | 0 | 0 | 0 | 0 | 26.6 | 0
O=C(NCCN1CCOCC1)c1ccc2c(c1)ncn2C1CCCCC1 | - | - | 0 | 0 | 0 | 0 | -
O=C1C=C(Nc2ccccc2O)c2ccccc2C1=O | - | - | - | 0 | 0 | 23 | 0
CCn1c(COc2ccc(C)cc2)nnc1SCC(=O)Nc1ccc2c(c1)OCCO2 | 0 | 0 | 0 | 0 | 0 | 0 | -
OC(COc1ccc(C2C=CCC2)cc1)CN1CCCCC1 (configuration not stated) | 0 | 0 | 0 | 0 | 0 | 21.6 | 0
Cc1cc(OCC(=O)Nc2ccc(S(=O)(=O)N3CCN(C)CC3)cc2)ccc1Cl | - | - | - | 0 | 0 | 0 | -
CC1CC(C)(C)NC(=S)N1CCCC(=O)N1CCN(c2ccccc2F)CC1 (configuration not stated) | - | - | - | - | 0 | - | -
O=C(c1cccs1)[C@@H]1[C@@H]2C(=O)N(Cc3ccc4c(c3)OCO4)C(=O)[C@@H]2C2c3ccccc3C=CN21 (some centres not stated) | 0 | 0 | - | - | - | 20.1 | 0
Cc1cc(C)cc(OCC(=O)Nc2ccc(N3CCCC3)cc2)c1 | 0 | 0 | 0 | 0 | 0 | 38.6 | 40.2
Cc1ccc2c(c1)cc(CN(Cc1cccnc1)C(=O)NCc1ccccc1)c1nnnn12 | 0 | 0 | - | 0 | 0 | 0 | -
CCOc1ccc(-c2csc(N)c2C(=O)OC)cc1 | 0 | 0 | - | 0 | 0 | 0 | -
Cc1oc(-c2ccccc2)cc1C(=O)Nc1cccc2ccccc12 | 0 | 0 | - | 0 | 0 | 26 | 25
C=CCN1C(=O)/C(=C2/C(=O)N(CC(=O)O)c3ccccc32)S/C1=N/c1nccs1 | 0 | 0 | - | - | - | 22 | 0
Cc1cc(C)n(-c2nc(Nc3ccccc3)nc(-n3nc(C)cc3C)n2)n1 | 0 | 0 | 0 | 0 | 0 | 25.7 | 0
Cc1ccc2[nH]c3c(N4CCCCCC4)ncnc3c2c1 | 0 | 0 | - | - | - | 42.2 | 0
O=S(=O)(Nc1nc(-c2sccc2Cl)cs1)c1cc(Cl)ccc1Cl | - | - | - | 0 | 0 | 0 | -
O=c1cc(-c2ccco2)oc2c1ccc1ccccc12 | 0 | 0 | - | 0 | 0 | 25.5 | 21.7
CCc1ccc(OCC(=O)N/N=C2\CC(=O)c3ccccc32)cc1 | 0 | 0 | - | 0 | 0 | 31.9 | 0
Nc1nnnn1/N=C/c1ccccc1OCc1ccc(Cl)cc1Cl | 0 | 0 | - | 0 | 0 | 29.2 | 0
O=C1Nc2ccc(NS(=O)(=O)c3cccs3)c3cccc1c23 | 0 | 0 | - | - | 0 | 42 | 19
Cc1ccc2[nH]c3c(N4CCN(Cc5ccc6c(c5)OCO6)CC4)ncnc3c2c1 | 0 | 90.9 | - | - | - | 38.3 | 0
CC1=C(C(=O)OCc2ccc3c(c2)OCO3)C(c2ccc(F)cc2)NC(=O)N1 (configuration not stated) | 0 | 0 | 0 | 0 | 0 | 0 | -
Cc1c(C(=O)NCc2cccnc2)oc2ccc(S(=O)(=O)N3CCCCC3)cc12 | - | - | 0 | 0 | 0 | 0 | -
CC(NC(=O)COc1ccc(-c2nnco2)cc1)c1ccc(Cl)cc1Cl (configuration not stated) | 0 | 0 | - | - | - | - | -

Source: PubChem BioAssay
